The results in this text go back to PubChem BioAssay.

Active and inactive are the calls of the source.

In one assay the target is Albumin (Bos taurus) (UniProt P02769). Put plainly: bovine serum albumin binders on microarray, profiling panel, artefact control for SMM control protein annotation, biochemical, small-molecule microarray, Alexa647 label, 635/667 nm fluorescence (AID 1118).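 Note: score merges 667 nm emission intensity and signal-to-noise per printed compound spot.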 The settings on record: BSA-A647 binding, fluorescence 635 nm, higher = more signal.
Albumin (Bos taurus), sequence (P02769 whole entry, looked up): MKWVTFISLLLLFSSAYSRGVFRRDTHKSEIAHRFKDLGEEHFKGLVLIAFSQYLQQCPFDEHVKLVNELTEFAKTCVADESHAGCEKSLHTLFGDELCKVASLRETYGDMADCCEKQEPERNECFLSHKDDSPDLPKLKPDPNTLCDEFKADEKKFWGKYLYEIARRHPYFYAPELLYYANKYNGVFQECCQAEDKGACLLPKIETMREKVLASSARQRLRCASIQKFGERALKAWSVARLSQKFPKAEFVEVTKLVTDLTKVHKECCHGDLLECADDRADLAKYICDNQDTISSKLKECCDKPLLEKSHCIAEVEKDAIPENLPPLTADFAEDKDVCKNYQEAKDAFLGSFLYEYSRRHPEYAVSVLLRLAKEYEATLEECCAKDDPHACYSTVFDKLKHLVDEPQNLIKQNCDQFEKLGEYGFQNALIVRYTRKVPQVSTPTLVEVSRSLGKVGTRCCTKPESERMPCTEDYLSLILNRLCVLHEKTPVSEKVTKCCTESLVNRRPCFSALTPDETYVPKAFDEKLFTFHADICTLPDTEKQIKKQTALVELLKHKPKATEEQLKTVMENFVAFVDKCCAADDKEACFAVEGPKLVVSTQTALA
The nature of assay [1]: small-molecule microarray binders of probe aXIP, primary screen, biochemical, NeuroSMM set, 635/667 nm fluorescence (AID 1119).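 Note: probe is the protein aXip251-270 applied at 1 µg/mL to compound-printed slides; binding of probe to printed compounds measured as 667 nm fluorescence plus signal to noise.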 The settings on record: higher = more signal, called active from +8 up or from −8 down.
Assay [2] can be described thus: small-molecule binders of probe aNOTCH3, primary screen, biochemical, small-molecule microarray, 635/667 nm fluorescence (AID 1120).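 Note: probe is a biotin-tagged antibody raised against NOTCH3 rather than NOTCH3 protein; score merges spot fluorescence near 667 nm with spot signal to noise.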 The settings on record: higher = more signal.
Assay [3] can be described thus: small-molecule binders of probe aNOTCH2, primary screen, biochemical, small-molecule microarray, 635/667 nm fluorescence (AID 1121).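 Note: score merges feature fluorescence read at 667 nm with its signal to noise.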 The settings on record: higher = more signal.
In assay [4] the target is Carbonic anhydrase 2 (Homo sapiens) (UniProt P00918). Put plainly: CAII small-molecule binders, profiling panel, biochemical, small-molecule microarray, Alexa647-labelled CAII (AID 1122). The settings on record: CAII-A647 binding fluorescence, higher = more signal.
Assay [5] can be described thus: COS7 lysate on small-molecule microarray, probe aHis, 635 nm (AID 1123).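 Note: z-score combines 667nm fluorescence intensity with signal-to-noise per printed compound spot.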 The settings on record: COS7 cell lysate, fluorescence, higher = more signal.
A short description of assay [6]: compound binding in COS7 lysate, probe aLAP1, primary screen, cell lysate, small-molecule microarray (AID 1124).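 Note: lysate comes from COS7 cells expressing LAP1 and is applied at 0.3 µg/mL; score merges spot fluorescence near 667 nm with signal-to-noise over triplicate slides.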 The settings on record: probe aLAP1, fluorescence, higher = more signal.
In a further assay the test system is Sam68 (KHDRBS1). Put plainly: Sam68 small-molecule binders, primary screen, biochemical, small-molecule microarray, 635 nm fluorescence (AID 1125).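 Note: score merges 667 nm channel intensity with signal to noise over triplicate slides.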 The settings on record: small-molecule microarray binding, higher = more signal.
For assay [7], the system named is Chordin-like protein 2 (CHRDL2). Description: CHRDL2 small-molecule binders, primary screen, biochemical, small-molecule microarray, 635 nm fluorescence (AID 1126).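 Note: printed compound slides probed with Chrdl2 protein at 4 µg/mL for 1 h at 4 C; score merges 667 nm emission intensity with signal to noise over three replicate slides.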 The settings on record: small-molecule microarray binding, fluorescence 635 nm; higher = more signal.
Assay [8] has as its target Concanavalin-A (Canavalia ensiformis) (UniProt P02866). Description: ConA small-molecule binders, primary screen, artefact control for SMM control protein annotation, biochemical, small-molecule microarray, Alexa647 label, 635 nm (AID 1127).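 Note: z combines 667 nm emission intensity with signal-to-noise across three replicate slides.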 The settings on record: ConA-A647 binding fluorescence, higher = more signal.
Assay [9] in a line: anti-His antibody binders, primary screen, artefact control for SMM control protein annotation, biochemical, small-molecule microarray, 635 nm fluorescence (AID 1128).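 Note: score merges feature fluorescence with signal-to-noise for each printed compound spot.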 The settings on record: anti-His Alexa647 antibody binding, higher = more signal.
Assay [10] deals with Human papillomavirus type 1a E7 protein (residues 1-88). Put plainly: HPV1a E7 small-molecule binders, primary screen, biochemical, small-molecule microarray, residues 1-88, 635 nm (AID 1129). The settings on record: small-molecule microarray binding, fluorescence 635 nm; higher = more signal.
Assay [11] has as its target Focal adhesion kinase 1 (Homo sapiens) (UniProt Q05397). Put plainly: small-molecule microarray binders of FAK, primary screen, biochemical, 635/667 nm fluorescence, BSA, DTT (AID 1130).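 Note: composite of spot emission at 667 nm and signal to noise over triplicate slides.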 The settings on record: PTK2 binding, 635 nm fluorescence, higher = more signal.
The test system of assay [12] is Fibrinogen (Alexa647-labelled). Put plainly: fibrinogen binders on compound microarrays, profiling panel, artefact control for SMM control-protein annotation, biochemical, small-molecule microarray, 635/667 nm fluorescence (AID 1131).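 Note: z-score merges 667 nm fluorescence with per-spot signal-to-noise over triplicate slides.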 The settings on record: fibrinogen-A647 binding fluorescence, higher = more signal.
Assay [13] has as its target Follistatin (Homo sapiens) (UniProt P19883). Description: follistatin binders on small-molecule microarrays, primary screen, biochemical, small-molecule microarray, 635/667 nm fluorescence (AID 1132). The settings on record: FST binding, 635 nm fluorescence, higher = more signal.
For assay [14], the target named is Fibroblast growth factor 2 (Homo sapiens) (UniProt P09038). Put plainly: FGF2 binders on small-molecule microarrays, primary screen, biochemical, small-molecule microarray, 635/667 nm fluorescence (AID 1133). The settings on record: small-molecule microarray binding, FGF2, fluorescence 635/667; higher = more signal.
Fibroblast growth factor 2 (Homo sapiens), sequence (P09038 whole entry, looked up): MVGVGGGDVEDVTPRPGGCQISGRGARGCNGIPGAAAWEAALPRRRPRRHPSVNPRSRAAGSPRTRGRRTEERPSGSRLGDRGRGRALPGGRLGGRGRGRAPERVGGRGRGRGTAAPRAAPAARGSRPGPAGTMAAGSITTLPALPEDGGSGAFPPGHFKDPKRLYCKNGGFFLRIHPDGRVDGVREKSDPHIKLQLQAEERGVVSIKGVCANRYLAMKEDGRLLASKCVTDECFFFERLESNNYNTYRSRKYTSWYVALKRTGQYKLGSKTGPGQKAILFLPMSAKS
A short description of assay [15]: mitochondrial membrane potential change in A549 cells, profiling panel, cell-based, JC-1 fluorescence, basal, 24 h, 100 nL (AID 1138).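 Note: A549 lung adenocarcinoma cells under basal conditions with no added stimulus; test concentration not given here.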 The settings on record: higher = more signal.
The next assay relates to Lefty1. Put plainly: Lefty1 binders on small-molecule microarrays, primary screen, biochemical, small-molecule microarray, 635/667 nm fluorescence (AID 1139). The settings on record: small-molecule microarray binding, fluorescence 635/667; higher = more signal.
The subject of assay [16] is wheat germ agglutinin (Triticum aestivum), Alexa647-labelled. Description: wheat germ agglutinin binders on compound microarrays, profiling panel, artefact control for SMM control-protein annotation, biochemical, small-molecule microarray, 635/667 nm fluorescence (AID 1140).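 Note: score merges 667 nm feature emission with signal to noise over triplicate slides.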 The settings on record: WGA-A647 binding, 635 nm fluorescence, higher = more signal.
Assay [17] deals with Luciferin 4-monooxygenase (Photinus pyralis) (UniProt P08659). Description: firefly luciferase enzyme inhibitors, primary screen, biochemical, luminescence, purified enzyme, 2006 set (AID 1141).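 Note: cell-free assay with purified firefly luciferase at 100 ng per well in PBS; test concentration not given here.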 The settings on record: SteadyGlo luminescence, 30 min, higher = more signal, called active from +8 up or from −8 down.
Luciferin 4-monooxygenase (Photinus pyralis), sequence (P08659 whole entry, looked up): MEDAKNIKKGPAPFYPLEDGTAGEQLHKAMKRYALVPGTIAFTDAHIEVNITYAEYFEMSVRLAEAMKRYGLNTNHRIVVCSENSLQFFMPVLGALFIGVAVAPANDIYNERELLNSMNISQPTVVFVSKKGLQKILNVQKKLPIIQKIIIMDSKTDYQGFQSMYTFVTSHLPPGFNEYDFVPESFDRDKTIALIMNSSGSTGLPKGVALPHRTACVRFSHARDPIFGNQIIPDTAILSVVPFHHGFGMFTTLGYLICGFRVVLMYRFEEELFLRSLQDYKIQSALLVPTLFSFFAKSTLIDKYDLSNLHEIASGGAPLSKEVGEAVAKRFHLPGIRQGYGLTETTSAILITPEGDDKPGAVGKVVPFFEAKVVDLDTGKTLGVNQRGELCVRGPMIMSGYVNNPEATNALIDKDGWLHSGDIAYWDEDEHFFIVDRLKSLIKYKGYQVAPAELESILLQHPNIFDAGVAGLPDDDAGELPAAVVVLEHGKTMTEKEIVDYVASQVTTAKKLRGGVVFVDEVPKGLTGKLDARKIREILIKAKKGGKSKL

Focal adhesion kinase 1 (Homo sapiens), sequence (Q05397 whole entry, looked up): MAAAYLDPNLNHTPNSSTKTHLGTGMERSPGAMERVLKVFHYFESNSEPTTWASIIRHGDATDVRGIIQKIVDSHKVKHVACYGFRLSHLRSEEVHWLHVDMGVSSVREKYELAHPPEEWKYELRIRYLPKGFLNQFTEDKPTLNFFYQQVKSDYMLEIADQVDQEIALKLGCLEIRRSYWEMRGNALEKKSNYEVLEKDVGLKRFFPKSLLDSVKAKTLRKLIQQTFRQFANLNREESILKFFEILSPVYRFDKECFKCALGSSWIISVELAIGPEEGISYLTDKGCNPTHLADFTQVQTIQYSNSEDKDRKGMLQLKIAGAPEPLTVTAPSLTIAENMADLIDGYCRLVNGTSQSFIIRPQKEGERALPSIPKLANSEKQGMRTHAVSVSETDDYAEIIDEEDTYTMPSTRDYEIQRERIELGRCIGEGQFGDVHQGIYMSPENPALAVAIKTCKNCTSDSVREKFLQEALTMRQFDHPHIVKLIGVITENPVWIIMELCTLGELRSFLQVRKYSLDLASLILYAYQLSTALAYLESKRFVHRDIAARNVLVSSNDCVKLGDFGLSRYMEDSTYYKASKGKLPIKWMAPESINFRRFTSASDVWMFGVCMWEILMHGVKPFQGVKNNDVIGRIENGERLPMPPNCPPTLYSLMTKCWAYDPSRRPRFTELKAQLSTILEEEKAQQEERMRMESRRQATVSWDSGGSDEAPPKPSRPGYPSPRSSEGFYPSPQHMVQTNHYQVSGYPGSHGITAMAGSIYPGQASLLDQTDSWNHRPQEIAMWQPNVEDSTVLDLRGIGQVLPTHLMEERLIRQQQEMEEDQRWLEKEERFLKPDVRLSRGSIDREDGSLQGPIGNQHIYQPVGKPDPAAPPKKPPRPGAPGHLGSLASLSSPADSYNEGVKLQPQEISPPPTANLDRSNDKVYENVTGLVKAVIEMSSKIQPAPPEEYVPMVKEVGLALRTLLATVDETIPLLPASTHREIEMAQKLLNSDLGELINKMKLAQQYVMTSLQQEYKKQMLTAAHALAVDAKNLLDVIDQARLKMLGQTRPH
Follistatin (Homo sapiens), sequence (P19883 whole entry, looked up): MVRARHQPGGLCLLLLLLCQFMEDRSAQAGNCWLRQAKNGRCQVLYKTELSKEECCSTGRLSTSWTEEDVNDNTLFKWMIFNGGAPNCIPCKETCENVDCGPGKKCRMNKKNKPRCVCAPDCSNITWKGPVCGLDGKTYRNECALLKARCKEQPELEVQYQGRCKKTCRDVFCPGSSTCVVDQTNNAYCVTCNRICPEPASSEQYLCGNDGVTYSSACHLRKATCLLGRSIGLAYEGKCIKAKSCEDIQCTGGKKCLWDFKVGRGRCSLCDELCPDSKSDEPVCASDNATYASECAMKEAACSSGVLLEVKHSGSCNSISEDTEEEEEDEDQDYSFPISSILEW
Concanavalin-A (Canavalia ensiformis), sequence (P02866 whole entry, looked up): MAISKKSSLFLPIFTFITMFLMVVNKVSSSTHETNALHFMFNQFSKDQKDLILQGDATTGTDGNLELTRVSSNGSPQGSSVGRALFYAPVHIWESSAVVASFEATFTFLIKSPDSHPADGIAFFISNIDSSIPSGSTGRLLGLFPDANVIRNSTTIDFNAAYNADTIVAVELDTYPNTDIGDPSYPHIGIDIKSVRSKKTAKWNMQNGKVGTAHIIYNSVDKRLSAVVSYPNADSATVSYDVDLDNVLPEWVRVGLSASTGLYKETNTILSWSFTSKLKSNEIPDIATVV

With `C=CCC(OC(C)=O)[C@@H]1[C@@H](N(Cc2ccc(-c3cccc(C(F)(F)F)c3)o2)C(=O)Cc2ccc(OC)cc2)c2cc(OCCCO)ccc2N1C(=O)c1ccc(-c2ccccc2)cc1` (stereo not given in full), the composite z-score in the assay with Albumin (Bos taurus) is 0.0925; in assay [2], 0.0711; in [3], 0.0178; in assay [4], 0.251; in [5] it was 0.206; in assay [6], -0.155. Besides, the composite z-score was 0.272 with Sam68 (KHDRBS1); 0.121 in [7]; -0.94 in assay [8]; -0.0127 in assay [9]; -0.501 in assay [10]; -0.326 in assay [11]. Further, the composite z-score in assay [12] was -0.771; in assay [13], 0.569; in [14], 0.119; in the assay with Lefty1, 0.0533; in assay [16] it was -0.402. For the same compound, the composite Z-score in assay [1] was -0.4 (inactive). Also, the z-score in assay [15] is 0.0544; in assay [17], 0.244 (inactive).
Consider `COc1cc(NN2C(C(O)c3ccc(N(C)C)cc3)C=CC3C(=O)N(c4ccccc4)C(=O)C32)cc(OC)c1OC` (stereo not given), for which the composite z-score with Albumin (Bos taurus) is 0.353; in assay [2], 0.448; in assay [3], 0.0606; in [4] it was 0.192; in assay [5], 0.68; in [6] it was -0.196. In addition, the composite z-score in the assay on Sam68 (KHDRBS1) is 0.913; in assay [7] it was -0.148; in assay [8], 0.0693; in assay [9], 0.555; in assay [10], 1.03; in assay [11] it was 0.0507. Also, the composite z-score in [12] is 0.945; in assay [13], 1.22; in assay [14] it was -0.223; with Lefty1, 0.0646; in assay [16] it was 0.885. Also, the composite Z-score in [1] is 0.785 (inactive). Also, the z-score is 0.0531 in assay [15] and 0.11 (inactive) in [17].
For `CC(=O)NCCCC[C@@H]1NC(=O)[C@@H]2C[C@H](C(=O)NCCCCCN)[C@H](c3ccc(O)cc3)N2C1=O`, the composite z-score with Albumin (Bos taurus) came out at 0.0285; in [2], 0.237; in assay [3], 0.0654; in [4] it was 0.527; in assay [5] it was 1.26; in assay [6] it was 1.06. For the same compound, the composite z-score with Sam68 (KHDRBS1) is 1.11; in assay [7], 0.964; in assay [8], 0.956; in [9], 0.367; in assay [10], 1.19; in assay [11], 0.445. The composite z-score was found to be 0.671 in [12]; 1.33 in [13]; 1.24 in assay [14]; 1.58 in the assay on Lefty1; 0.283 in assay [16]. Also, the composite Z-score in [1] is -0.0662 (inactive). Besides, the z-score is -0.664 in assay [15] and -0.399 (inactive) in assay [17].
On to `CN(C)C(=O)[C@@]1(Cc2ccccc2CN=[N+]=[N-])N=C(c2ccc(OCCCO)cc2)O[C@H]1c1ccccc1N=[N+]=[N-]`, for which the composite z-score is 0.973 with Albumin (Bos taurus); 0.612 in [2]; -0.115 in [3]; 0.731 in assay [4]; 2.95 in [5]; 0.772 in assay [6]. In addition, the composite z-score in the assay on Sam68 (KHDRBS1) was 1.21; in assay [7], -0.612; in assay [8], 1.1; in assay [9], 2.09; in assay [10], 1.27; in assay [11] it was 0.801. Further, the composite z-score is 0.983 in [12]; 0.711 in [13]; -0.0088 in [14]; 0.627 with Lefty1; 1.22 in [16]. Also, the composite Z-score in assay [1] is 0.91 (inactive). The z-score in [15] was -1.02; in assay [17], -6.81 (inactive).
With `CC[C@@H]1C=C(C(=O)O)[C@H](c2ccc(C#N)cc2)N1S(=O)(=O)c1ccc(C)cc1`, the composite z-score with Albumin (Bos taurus) was 0.173; in assay [2], -0.0077; in [3] it was -0.046; in assay [4], 0.838; in assay [5], 3.03; in assay [6] it was 1.44. Besides, the composite z-score is 1.09 in the assay on Sam68 (KHDRBS1); -1.52 in assay [7]; 0.91 in assay [8]; 3.35 in assay [9]; 0.845 in assay [10]; 0.941 in assay [11]. Also, the composite z-score in assay [12] was -0.0509; in [13], -0.594; in assay [14], -0.105; in the assay with Lefty1 it was -0.833; in [16] it was 1.09. Besides, the composite Z-score in [1] is 0.474 (inactive). For the same compound, the z-score in assay [15] is -0.0902; in assay [17], 0.522 (inactive).
`C#CCN(Cc1ccccc1Br)[C@H](/C=C/c1ccccc1)[C@@H](O)Cc1ccccc1`: the composite z-score with Albumin (Bos taurus) was -0.33; in [2], -0.226; in assay [3] it was -0.167; in [4], -0.128; in assay [5], 0.222; in assay [6] it was 0.163. The composite z-score with Sam68 (KHDRBS1) was 0.446; in [7], 0.129; in assay [8] it was -1.01; in assay [9], 0.244; in assay [10], -0.548; in assay [11], -0.082. The composite z-score in assay [12] was -1.24; in assay [13] it was -1.25; in [14], -1.23; in the assay with Lefty1, -0.62; in assay [16] it was -0.351. For the same compound, the composite Z-score in [1] is 0.258 (inactive). For the same compound, the z-score in [15] is 0.921; in assay [17], -0.629 (inactive).
